Source: PubChem BioAssay (National Center for Advancing Translational Sciences (NCATS))
ALDH1A1 block = inhibitors of human aldehyde dehydrogenase 1A1; P00352; Purified ALDH1A1, NADH fluorescence, propionaldehyde substrate; Potency, µM (titrated, usually from 75.3 µM), for the others: at the highest dose activity, negative = inhibition, hits mostly inhibitors; 220,000 tested, 7.3% active; active = well fitted inhibition curve with a large enough effect, not every such curve was filed as active; inconclusive = small, poorly fitted or top-dose-only effect, or another doubt; inactive = no such curve, though single readings can be large or run the other way;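 note: potency is the fitted concentration of half-maximal effect; plate controls were no enzyme wells and a reference inhibitor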
Target sequence (P00352 whole entry, looked up): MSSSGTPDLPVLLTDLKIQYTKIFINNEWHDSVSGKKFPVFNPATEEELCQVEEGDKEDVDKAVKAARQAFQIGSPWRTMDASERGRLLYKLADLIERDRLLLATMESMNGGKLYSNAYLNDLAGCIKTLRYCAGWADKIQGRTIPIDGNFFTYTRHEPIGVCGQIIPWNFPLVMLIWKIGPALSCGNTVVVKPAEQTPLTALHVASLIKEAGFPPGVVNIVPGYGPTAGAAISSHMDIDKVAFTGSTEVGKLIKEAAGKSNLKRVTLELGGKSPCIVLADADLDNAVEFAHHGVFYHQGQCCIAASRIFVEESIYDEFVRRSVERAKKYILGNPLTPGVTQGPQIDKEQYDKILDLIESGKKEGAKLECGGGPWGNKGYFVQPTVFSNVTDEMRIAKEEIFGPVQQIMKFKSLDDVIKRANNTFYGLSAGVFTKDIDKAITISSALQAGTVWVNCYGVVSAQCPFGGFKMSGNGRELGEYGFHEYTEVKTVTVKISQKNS
HTT ATP protect = cytoprotection in Huntington HTT-Q103 PC12 cell model; Potency, µM (top dose mostly 56.4 µM), inactives show cytoprotection (ATP increase), hits mostly activators; 230,000 tested, 0.14% active; PC12 HTT-Q103 induced, cytoprotection, ATP luminescence, 40 h; note: potency is the fitted concentration of half-maximal effect; % of control where 0% means no effect; nearly all actives have a fitted effect of over 45% in size
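Huntington model: PC12 line, ecdysone-inducible HTTQ103 exon1–GFP, tebufenozide 100 nM. Test articles in a dose series. Endpoint luminescence from cellular ATP.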
CBFb-RUNX1 inh = blocks binding between human CBF-beta and RUNX1; Q01196+Q13951; AlphaScreen CBFb-His/RUNX1-biotin binding, biochemical; Potency, µM (series often up to 59.8 µM), for inactives: at the top dose activity, negative = inhibition, actives largely listed as inhibitors; 230,000 tested, under 10 active; AID 1477; note: % of control where 0% means no effect
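AlphaScreen binding: CBFb-His and RUNX1-biotin (30 nM each) preincubated 20 min, compound added for 15 min, then nickel and streptavidin beads for 90 min, all at room temperature. Disruption of the interaction by any mechanism counts as activity.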
KDM4E inh = blocks human JMJD2E demethylase activity; B2RXH2; JMJD2E catalytic domain, FDH-coupled NADH fluorescence (FDH is formaldehyde dehydrogenase); Potency, µM (highest dose often 57.1 µM), without a hit: top-dose activity change, negative = inhibition, actives largely listed as inhibitors; 230,000 tested, 1.6% active; AID 2147; active = well fitted inhibition curve with a large enough effect, not every such curve was filed as active; inconclusive = small, poorly fitted or top-dose-only effect, or another doubt; inactive = no such curve, though single readings can be large or run the other way;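 note: potency is the fitted concentration of half-maximal effect; 0% = wells with enzyme and -100% = buffer wells without enzyme; nearly all actives have a fitted effect of over 50% in size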
HTT aggregate = inhibitors of mutant huntingtin aggregate formation in PC12 cells. PC12 HttQ103-GFP aggregates, Acumen cytometry, 40 h. Potency, µM (top dose mostly 46.1 µM), without a hit: top-dose activity change, negative = inhibition, usual class: inhibitors. 220,000 tested, 1.1% active; note: potency is the fitted concentration of half-maximal effect; % is set by controls: 0 for no effect and ±100 for the full control effect; nearly all actives have a fitted effect of over 60% in size
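Ecdysone-promoter PC12 model expressing HTT exon 1 Q103 fused to GFP, induced by tebufenozide at 100 nM final. Compounds titrated; aggregates sized 1–25 µm scored on a 488 nm laser cytometer.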
HPGD block = blocks human HPGD enzyme activity; P15428; purified HPGD, NADH fluorescence kinetic, PGE2 substrate; Potency, µM, without a hit: top-dose activity change, negative = inhibition, most hits filed as inhibitors; 150,000 tested, 4.3% active; AID 894; active = well fitted inhibition curve with a large enough effect, not every such curve was filed as active; inconclusive = small, poorly fitted or top-dose-only effect, or another doubt; inactive = no such curve, though single readings can be large or run the other way; note: potency is the fitted concentration of half-maximal effect; % is set by controls: 0 for no effect and ±100 for the full control effect
Target sequence (P15428 whole entry, looked up): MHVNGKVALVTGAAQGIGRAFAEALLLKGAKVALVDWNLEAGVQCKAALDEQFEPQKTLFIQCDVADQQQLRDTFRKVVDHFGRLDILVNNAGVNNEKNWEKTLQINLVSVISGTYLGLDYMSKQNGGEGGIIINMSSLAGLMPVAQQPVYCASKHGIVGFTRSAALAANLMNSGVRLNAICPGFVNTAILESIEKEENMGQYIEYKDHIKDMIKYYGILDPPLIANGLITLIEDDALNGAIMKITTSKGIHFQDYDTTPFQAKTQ
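NADH formation kinetics: reaction with 30 uM PGE2 and 1 mM NAD+ (final), 20 nM enzyme, Tris-HCl pH 8 with Tween 20, after 15 min compound preincubation at room temperature. Fluorescence change, last versus first of five reads.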
* hit, by the source's call; i = inactive; ? = inconclusive; · = no result given; [ ] = another dose, or the depositor's remark. Rows were chosen to be rich in hits. Some 9.8% of all compounds tested hit in one or more screens of this group. Unless noted, calls come from the whole dose curve; as a rule, active = well fitted curve in the direction sought with a large enough effect; inconclusive = small, poorly fitted or top-dose-only effect, or another doubt; inactive = no such curve, though single readings can be large; an effect the other way counts as inactive or inconclusive.

SMILES	ALDH1A1 block	HTT ATP protect	CBFb-RUNX1 inh	KDM4E inh	HTT aggregate	HPGD block
CCCCc1cc2c(cn1)=C(OC(=O)c1ccc(Cl)nc1)C(C)(OC(=O)CC)C(=O)C=2 (stereo not given)	3.2µM*	5%[10 µM]	0%[13.1 µM]	-4%[11.4 µM]	·	1%
COC(=O)C1=C(C)NC(C)=C(C(=O)OC)C1c1ccc(-c2cccc(Cl)c2Cl)o1	?	-80%[10 µM]	3%	i	?	?
Cc1nc(-c2cccc(NS(C)(=O)=O)c2)cs1	4%	-13%	3%	-3%	?	-24%
CC(=N)c1c(O)c2ccccc2oc1=O	·	5%[10 µM]	8%	5%	30%[9.22 µM]	·
CCc1c(C)[nH]n(-c2nc(-c3ccccc3)cs2)c1=O	?	-26%	-11%	-4%	-19%	·
O=C(c1cccc(S(=O)(=O)NCc2ccccc2)c1)N1CCCC1	2%	-14%	-8%	-1%	-1%	·
O=C(c1ccc2c(c1)N(Cc1cccc(Cl)c1)C(=O)c1ccccc1S2(=O)=O)N1CCN(c2ccccn2)CC1	20µM*	-23%	3%	-5%	4%	·
NC(=O)C1=C[C@H](c2ccc(C(F)(F)F)cc2)C[C@H](OCCCCO)O1	-3%	-3%[10 µM]	13%	?	6%[9.22 µM]	·
CC(C)(C)NC(=O)c1cccc2c1C(=O)c1ccccc1-2	·	-1%[10 µM]	-3%	4%	-7%[9.22 µM]	·
CCCCSc1nc(C(=O)O)cc(=O)[nH]1	-11%	15%[10 µM]	5%	-8%	-8%[9.22 µM]	·
COc1cccc(N2C(=O)C3CCCN3C2c2ccc(N(C)C)cc2)c1 (stereo not given)	1µM*	-17%	0%	-1%	11%	-12%
Cc1nnc(SCC(=O)Nc2ccc(N(C)C)cc2)n(N)c1=O	7%	-1%	19%	2%	3%	·
CCc1ccccc1NC(=O)CC(O)(C(=O)OC)C(F)(F)F (stereo not given)	5%	-2%	9%	-1%	13%	1%
O=C(Nc1nccs1)c1ccc(Br)o1	?	-5%[10 µM]	-1%	-6%	-3%	25µM*
CCOc1ccc(C2c3c(oc4cc(C)c(C)cc4c3=O)C(=O)N2CCCN(C)C)cc1OC (stereo not given)	?	-11%	-8%	?	-10%	-19%
Cc1ccccc1C(=O)c1c[nH]c(C(=O)NCCc2ccccn2)c1	22µM*	23%[10 µM]	-7%	9%	-23%	·
C=C(C(C)=O)C(O)c1ccc2ccccc2c1 (stereo not given)	-7%	-24%	7%	0%	·	-1%
Cc1cc(=O)oc2cc(OCC(=O)Nc3ccc(S(=O)(=O)N(C)C)cc3)ccc12	?	·	3%	?	?	·
Nc1c([N+](=O)[O-])cc(-c2cnc[nH]2)cc1[N+](=O)[O-]	-1%	-35%	-8%	-2%	8%	·
C=CCN(c1ccc(C(=O)Nc2cccc([N+](=O)[O-])c2)cc1)S(C)(=O)=O	-12%	5%[10 µM]	0%	10%	0%[9.22 µM]	·
CCCCNc1cc(C(=O)O)cc(S(N)(=O)=O)c1Oc1ccccc1	?	?	2%	25µM*	5%	?
COc1cccc(CN2CCNC(=O)C2CC(=O)NCCn2ccc3ccccc32)c1OC (stereo not given)	?	2%[10 µM]	-22%	?	-3%[9.22 µM]	·
CC(C)(C)NC[C@@H](O)c1ccc(O)c(CO)n1	5%[13.5 µM]	31%	·	·	6%	-3%
c1nc2sc3c(c2c2nnnn12)CCC3	?	15%	2%	?	?	?
Cc1[nH]n(-c2ccccc2)c(=S)c1C=Nc1ccc([N+](=O)[O-])cc1	5.6µM*	21%[10 µM]	1%	6.3µM*	27%	3.5µM*
SMILES	ALDH1A1 block	HTT ATP protect	CBFb-RUNX1 inh	KDM4E inh	HTT aggregate	HPGD block
Cc1cccc(OCC(=O)NC(=S)Nc2ccc(S(=O)(=O)NC3CCCCC3)cc2)c1	16µM*	-10%	-6%	2%	-10%[9.22 µM]	?
O=C(CSc1nc2c(c(=O)[nH]1)CCC2)Nc1cccc(Cl)c1	0%	-18%	3%	6%	22%	14µM*
CCc1cc2c(=O)n(CCC(C)C)c(=S)[nH]c2s1	16µM*	8%[10 µM]	-9%	8%	?	·
O=c1[nH][nH]cc1C=Nc1ccccc1O	?	-69%	-18%	25µM*	-25%	-25%
S=C1NC[C@H](CC2CCCCC2)N1CC1CCCCC1	-5%	17%[10 µM]	9%	5%	-8%[9.22 µM]	·
C=C(C(=O)OCC)C(=O)c1ccccc1	14µM*	·	26%	-3%	·	-8%
Cc1ccccc1-c1ccc2ncnc(NCc3cccnc3)c2c1	?	-234%	·	·	·	·
CN(C)c1ccc(C(=O)NCC2CCCO2)cc1 (stereo not given)	1%	-13%[10 µM]	12%	6%	11%	14µM*
O=C1c2ccccc2C(=O)C1c1ccnc2ccccc12	3%	-75%[10 µM]	8%	1%	-8%	2%
Cc1cc(NC(=O)COC(=O)C2CCC(=O)N2)c([N+](=O)[O-])cc1C (stereo not given)	?	-42%	-11%	-3%	0%	·
O=c1c(/C=N/O)coc2ccc3ccccc3c12	11µM*	-16%[0.074 µM]	6%	-7%	9%	-28%
CCn1c(CNC(=O)Cc2ccc(OC)cc2)nnc1SCC(=O)c1ccccc1	2.8µM*	8%[10 µM]	-1%	-6%	?	·
O=C(O)c1cc(NS(=O)(=O)c2ccc(N3CCOCC3)c([N+](=O)[O-])c2)cc(C(=O)O)c1	7%	19%[10 µM]	9%	-8%	14%	-3%
COc1ccc(S(=O)(=O)NN=C2CCCCC2)cc1	0.63µM*	-19%	-2%	1%	7%	-10%
CC(CCc1ccccc1)NC(=O)CN1CCSc2ccccc21 (stereo not given)	13µM*	-5%	-4%	-5%	22%	·
Cc1ccc(C)c(N2C(=O)c3ccc(C(=O)OCC(=O)c4c(N)n(C)c(=O)n(C)c4=O)cc3C2=O)c1	20µM*	37%[10 µM]	0%	7%	-2%	-19%
O=C(Cc1ccccc1Cl)Nc1nc2ccccc2[nH]1	25µM*	2%[10 µM]	-5%	-4%	5%[9.22 µM]	·
C=CC(=O)O	·	-15%	·	·	-6%	·
O=C1C(Cl)=C(NCC2CCCO2)C(=O)N1C1CCCCC1 (stereo not given)	4µM*	2%	15%	0%	0%	-25%
COC(=O)c1ccc(C=O)cc1	8.9µM*	17%	-2%[21.7 µM]	·	·	-11%
